# Source: PubChem BioAssay AID504558 (Broad Institute, 2011)
# Hit rate of the full screen: of about 350,000 compounds, about 2,400 (0.69%) were called active. Only a selection was taken, and actives are over-represented in it overall. Values without a mark were called inactive. Rule as the data show it: active = inhibition above about 41%; inconclusive = no clear call, values can overlap the other calls; inactive = below that.
# Assay: blockers of LMP1-induced NF-kB reporter signal – cell-based, luminescence, single point, primary screen (AID 504558);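 also: 0% = neutral control wells and 100% = reference inhibitor control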
# Conditions: LMP1-induced NF-kappaB luciferase reporter cells, at 12.5 µM, hits give high values
row,Compound,inhibition
1,O=C(Nc1ccc([N+](=O)[O-])cc1)C1CC12CCC2 (centres undefined),-7.83%
2,Cc1ccccc1C(=O)N1CCN(c2ccc(NC(=O)c3cccs3)cc2)CC1,49.3% (active)
3,CC(=O)CC[C@@H](C)O[C@@H]1OC(C)[C@H](O)CC1O (some centres undefined),85.2% (active)
4,O=C(CN1C(=O)c2ccccc2S1(=O)=O)N1CCc2ccccc21,71.7% (active)
5,C[C@H]1CN([C@@H](C)CO)C(=O)CCCn2nncc2CO[C@@H]1CN(C)Cc1ccc(Oc2ccccc2)cc1,8.56%
6,C(=N\Nc1ccc2ccccc2n1)/c1ccc2c(c1)OCO2,43.9% (active)
7,O=C(O)C(=Cc1ccc([N+](=O)[O-])cc1)CCc1ccccc1,2.53%
8,O=C(COc1ccc(Cl)cc1Cl)N/N=C/c1ccccn1,19.3%
9,CNC(=O)c1ccc(CN(C)C(=O)c2cc(C3CC3)nc3c2cnn3C(C)C)cc1,-3.68%
10,O=C(COc1ccc(S(=O)(=O)N2CCCC2)cc1[N+](=O)[O-])N1CCCCC1,-1.43%
11,Cc1c(Cl)cnc(NC(=O)COC(=O)C2CCCC2)c1Cl,-6.23%
12,Cc1cc(N/N=C\c2ccc(Br)cc2)nc(-n2nc(C)cc2C)n1,47.1% (active)
13,COCCCn1c(=O)/c(=C/c2ccccc2OC(C)C)s/c1=C(\C#N)C(=O)Nc1ccc(C(=O)O)cc1,4.37%
14,CC(=O)N1CCCc2cc(S(=O)(=O)N3CCCC(C(=O)N4CCN(c5cccc(Cl)c5)CC4)C3)ccc21 (centres undefined),42.1% (active)
15,CCc1nnc(NC(=O)c2cc(S(=O)(=O)N3CCN(CC)CC3)ccc2Cl)s1,68.4% (active)
16,C[C@H](CO)N1C[C@H](C)[C@H](CN(C)C(=O)c2ccncc2)OCc2ccccc2-c2c(n(C)c3ccccc23)C1=O,2.77%
17,CCN(CC)C(=O)N(CC)Cc1ccccc1,2.28%
18,COc1ccc(C(C)=O)cc1CSc1nc2nc(C)cc(C)n2n1,6.79%
19,COc1ccccc1C(=O)NC(=S)Nc1ccc(N2CCOCC2)cc1,2.08%
20,C#CCN(C[C@@H]1[C@@H](OC(=O)NC2CC2)[C@@H](OC(=O)NC2CC2)Cn2c(=O)ccc(=O)n21)S(=O)(=O)c1ccc(C)cc1,4.07%
21,O=C(NCCOc1ccccc1)c1ccccc1F,-2.63%
22,COc1ccc2c(c1OC)C(=O)OC2Nc1nc(-c2ccccc2)cs1 (centres undefined),22.9%
23,O=C(C1=C[C@H](c2coc3ccccc3c2=O)C[C@H](OCc2ccc(CO)cc2)O1)N1CCN(Cc2ccccc2)CC1,72.5% (active)

row,Compound,inhibition
1,Clc1cccc(-c2nc(NCC3CCCO3)c3ccccc3n2)c1 (centres undefined),-0.333%
2,O=C(c1cccs1)N1CCN(Cc2ccc3c(c2)OCO3)CC1,2.81%
3,COc1ccc(C(=O)NC2=NCCS2)c(OC)c1,14.4%
4,CC1=C(C(=O)N(C)C)CC(CC(=O)NCCc2ccccn2)C(=O)N1CCC1=CCCCC1 (centres undefined),1.75%
5,Cc1ccc(S(=O)(=O)/N=C2\C=C(NS(=O)(=O)c3ccc(C)cc3)C(=O)c3ccccc32)cc1,-0.482%
6,CN1OC[C@@H]2CN(S(=O)(=O)c3cccc(C(F)(F)F)c3)[C@H](c3ccc(-c4cc5ccccc5o4)cc3)C[C@@H]21,23.8%
7,CC1=C(C(=O)N2CCOCC2)CC(CC(=O)NCCN2CCOCC2)C(=O)N1CCC1=CCCCC1 (centres undefined),6.89%
8,CCCCCCN1C[C@H](O)[C@@H](n2cc(C3CC3)nn2)C[C@@H]1c1ccc(Cl)cc1,-2.06%
9,CC(C)c1cc(C(=O)N(C)C2CCCN(Cc3ccccc3F)C2)n(C)n1 (centres undefined),3.75%
10,Cc1ccc(-c2cc(C(=O)NCc3cn(C)nc3C)c3cc(Br)ccc3n2)cc1,-3.18%
11,Cc1cc(C)n(-c2c(F)c(F)c(COC(=O)c3ccccc3)c(F)c2F)n1,-9.15%
12,C=CCN1CCN(c2ccncc2S(=O)(=O)N2CCN(C)CC2)CC1,-2.07%
13,O=C1CCCN2N=C(SCC(=O)Nc3ccc(Br)cc3)SC2=N1,46.9% (active)
14,NS(=O)(=O)c1cccc(NC(=O)CN2CCCc3ccccc32)c1,-3.3%
15,CCC(C)Cn1c(O)cc2nn(-c3nc4ccccc4s3)c(=O)c-2c1C (centres undefined),51.8% (active)
16,COc1ccc(S(=O)(=O)N2CCC(C(=O)NCCC(=O)NCCc3cccc(F)c3)CC2)cc1,6.77%
17,Cc1ccccc1C1=N/C(=C/c2cccnc2)C(=O)O1,3.85%
18,CC(C)OC(=O)c1ccc(NCc2cc(O)ccc2O)cc1Cl,72.4% (active)
19,O=C(Nc1nc2ccc([N+](=O)[O-])cc2s1)c1ccc(S(=O)(=O)N2CCCc3ccccc32)cc1,52.5% (active)
20,CC(=NNC(=S)N1CCCCCC1)c1ccccn1,91.7% (active)
21,O=C(Cn1ccc([N+](=O)[O-])n1)NCc1cccs1,-5.11%
22,COc1ccc(OC)c(C(=O)NC2CCCc3c2cnn3-c2cc(C)cc(C)c2)c1 (centres undefined),-16.3%
23,CNC(=O)C[C@H]1C(=O)N(Cc2ccccc2)C[C@@H]1CSC,-2.82%

row,Compound,inhibition
1,CCn1c(/C=N/NC(=O)c2ccc(OC)cc2)nc2ccccc21,4.88%
2,CCN(CC)c1ccc(NC(=O)c2ccc(Cl)nc2)cc1,2.91%
3,O=C1[C@H]2[C@@H](c3ccc(C(F)(F)F)cc3)N[C@]3(CCCN(Cc4ccc(Br)cc4)C3=O)[C@H]2C(=O)N1Cc1ccccc1,-24.7%
4,CSCCC(NC(=O)c1ccco1)C(=O)Nc1cc(C)ccn1 (centres undefined),-34.2%
5,CCOC(=O)C1CCN(C(=O)CC2C(=O)N(Cc3ccccc3)C(C)c3nc4ccccc4n32)CC1 (centres undefined),14.1%
6,COc1ccc(-c2cc3ncccc3cn2)cc1,-15.8%
7,COc1ccc(C2=Nc3cc(C)ccc3OC2)cc1,91.3% (active)
8,COc1ccccc1NC(=O)C(CC(=O)O)Cc1cc(C)cc(C)c1 (centres undefined),-13.3%
9,O=C(CSc1ncn[nH]1)Nc1nc2c(F)c(F)c(F)cc2s1,-1.34%
10,COc1cc(C=NNC(=O)c2cccnc2)ccc1OC(=O)c1ccccc1F,5.47%
11,Cc1cccc(NC(=O)/C=C/c2ccc3c(c2)OCO3)n1,-23.8%
12,C[C@@H]1CN([C@@H](C)CO)C(=O)c2cc(Br)cnc2O[C@@H]1CN(C)C(=O)C1CCCCC1,-0.141%
13,O=C(N/N=C/C=C/c1ccco1)c1cccs1,-24.5%
14,NC(=O)C1(Nc2ccc([N+](=O)[O-])cc2)CCCC1,58.8% (active)
15,Cc1ccc(S(=O)(=O)N2C[C@H]3n4c(=O)ccc(=O)n4C[C@H](OC(=O)NC4CCCC4)[C@@]3(O)C2)cc1,0.795%
16,CC(=O)Nc1ccccc1NC(=O)c1cc(C)cc(C)c1,-2.05%
17,COc1cc(C(=O)OCCCN2CCOCC2)cc(OC)c1OC,1.26%
18,COc1ccc(C(=O)OCC(=O)Nc2cc(C)on2)cc1F,-6.31%
19,COCOCCn1cc(CN2CCS(=O)(=O)N(Cc3ccc(-c4ccccc4)cc3)C(CC(C)C)C2=O)nn1 (centres undefined),1.98%
20,C[C@H]1CN([C@@H](C)CO)C(=O)CCCn2cc(nn2)CO[C@@H]1CN(C)S(=O)(=O)c1ccccc1C#N,6.79%
21,COc1ccc(OC)c(/C=C/C(=O)OCC(=O)Nc2ccc3c(c2)OCCO3)c1,0.837%
22,COc1cc2nnn(-c3ccncc3)c2cc1OC,-4.43%
23,C[C@@H]1CN([C@H](C)CO)C(=O)CCCn2nncc2CO[C@@H]1CN(C)S(=O)(=O)c1cccc(C#N)c1,1.72%

row,Compound,inhibition
1,CCCCN1C[C@H](c2ccc(Br)cc2)[C@@H](CC(=O)Nc2ccc(Br)cc2)C1=O,1.53%
2,C[C@@H]1C[C@@H]2O[C@H]2/C=C\C=C\C(=O)Cc2c(Cl)c(O)cc(O)c2C(=O)O1,80% (active)
3,C[C@H]1CN([C@@H](C)CO)C(=O)c2cc(-c3ccccc3F)cnc2O[C@H]1CN(C)C(=O)C1CCOCC1,-4.67%
4,COC(=O)c1[nH]c2cccc(C)c2c1NC(=O)CN1CCCc2ccccc21,87.4% (active)
5,CCC(C)NC(=O)CCCc1ccccc1 (centres undefined),-18%
6,CCc1ccccc1OCC(=O)Nc1nnc(C2CC2)s1,-2.82%
7,Fc1ccc2[nH]c3c(N4CCSCC4)ncnc3c2c1,53.7% (active)
8,O=C(c1ccccc1)N1CCN(C(=O)c2cc3nc(-c4ccccc4)cc(C(F)(F)F)n3n2)CC1,6.54%
9,COc1ccc(-c2nnc(NC(=O)CS(=O)(=O)c3ccc(Cl)cc3)o2)c(OC)c1,-10.8%
10,C[C@H]1CN([C@@H](C)CO)C(=O)c2cc(-c3cccc(F)c3)cnc2O[C@@H]1CN(C)S(C)(=O)=O,5.8%
11,COCOCCn1cc(CN2CCS(=O)(=O)N(Cc3ccc(-c4cccc(N(C)C)c4)cc3)C(CC(C)C)C2=O)nn1 (centres undefined),5.25%
12,O=C(OCC(=O)N1CCCCCC1)c1cccc(Cl)c1Cl,-36.1%
13,Cc1onc(-c2ccccc2)c1-c1nnc(COC(=O)c2ccc(N(C)C)cc2)o1,16.7%
14,C/C(=N/Nc1nc(-c2ccccc2)c(CC(=O)O)s1)c1ccccc1,-38.4%
15,O=C(CSCc1ccccc1)N1CCc2ccccc21,-29.9%
16,CN(C)C(CNC(=O)c1cccc(S(=O)(=O)N2CCc3ccccc3C2)c1)c1ccccc1 (centres undefined),-16.9%
17,COc1ccc(Cl)cc1NC(=O)CN(C)C(=O)c1cn(-c2ccccc2)nc1-c1cccs1,2.49%
18,Cc1ccccc1C(=O)NC(=S)Nc1ccc(N2CCN(C(=O)c3ccccc3)CC2)cc1,43.1% (active)
19,Cc1cc(C)nc(-n2nc(C)cc2NC(=O)c2ccc(F)cc2F)n1,-4.13%
20,Cc1nc(N)nc(SCc2ccc([N+](=O)[O-])cc2)c1N,50.3% (active)
